Measurements: PubChem BioAssay (NCI)
This is part of a sample that, as a whole, favours compounds with a hit. Of some 79,000 tested, about 15% had one in any assay. Active and inactive are the calls of the source. Cut-off read from the data, not from the text of the source: active = growth inhibition above about 70%; inactive = the rest.

Experiments:
[1] = NCI Yeast Anticancer Drug Screen. Data for the rad52 strain (AID 147);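 note: 0% = growth of vehicle-treated control cultures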; conditions: S. cerevisiae rad52 mutant growth inhibition, stronger effect = higher value
Procedure, shortened: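 Screen used a yeast mutant impaired in DNA repair. After compound exposure, growth was measured. Values reflect inhibition compared with vehicle-treated cells.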

[2] = NCI Yeast Anticancer Drug Screen. Data for the wt1 strain (AID 149);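 note: 0% = growth of vehicle-treated wt1 cultures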; conditions: S. cerevisiae wt1 strain (SPY 50644) growth inhibition, stronger effect = higher value
Procedure, shortened: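 Measured: growth of wt1 yeast under compound versus vehicle treatment, reported as inhibition.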

[3] = NCI Yeast Anticancer Drug Screen. Data for the rad50EPP+ strain (AID 151);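 note: 0% = growth of vehicle-treated control cultures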; conditions: S. cerevisiae rad50 mutant strain, stronger effect = higher value
Procedure, shortened: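 Exposing the rad50EPP+ strain to each compound, growth was compared with vehicle-only cultures to give inhibition.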

[4] = NCI Yeast Anticancer Drug Screen. Data for the mgt1 strain (AID 153); conditions: S. cerevisiae mgt1 mutant growth inhibition, stronger effect = higher value
Procedure, shortened: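 Genetically defined yeast (mgt1) treated with compound; inhibition of growth expressed against vehicle-treated controls.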

[5] = NCI Yeast Anticancer Drug Screen. Data for the rad50 strain (AID 155);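 note: 0% = growth of vehicle-only cultures of the same strain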; conditions: S. cerevisiae rad50 strain growth inhibition, stronger effect = higher value
Procedure, shortened: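 Growth of the mutant yeast was measured after compound exposure and referenced to vehicle-treated cultures.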

[6] = NCI Yeast Anticancer Drug Screen. Data for the mec2-1 strain (AID 157); conditions: S. cerevisiae mec2-1 strain, stronger effect = higher value
Procedure, shortened: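 Readout is yeast growth inhibition, normalised to vehicle-treated controls, in the mec2-1 strain exposed to compound.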

[7] = NCI Yeast Anticancer Drug Screen. Data for the rad14 strain (AID 159);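 note: 0% = growth of vehicle-treated control cultures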; conditions: S. cerevisiae rad14 strain growth inhibition, stronger effect = higher value
Procedure, shortened: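 Here, inhibition of yeast growth was measured after compound exposure, using a strain with a genetic defect in DNA damage repair and vehicle-treated cultures as the reference.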

[8] = NCI Yeast Anticancer Drug Screen. Data for the sgs1 mgt1 strain (AID 161);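 note: 0% = growth of cultures given vehicle only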; conditions: S. cerevisiae sgs1 mgt1 strain, stronger effect = higher value
Procedure, shortened: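 Percent growth inhibition was derived by comparing compound-exposed mutant yeast with vehicle-exposed cultures. The strain carries alterations in DNA damage repair.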

[9] = NCI Yeast Anticancer Drug Screen. Data for the CLN2oe strain (AID 163);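 note: 0% = growth of vehicle-only control cultures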; conditions: S. cerevisiae CLN2oe strain, stronger effect = higher value
Procedure, shortened: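 Values reflect how much compound exposure reduced yeast growth, referenced to vehicle-exposed cells. Assay organism is a strain with a defined genetic change affecting cell-cycle control.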

[10] = NCI Yeast Anticancer Drug Screen. Data for the cln2 rad14 strain (AID 165);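 note: 0% = growth equal to vehicle treated cultures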; conditions: S. cerevisiae cln2 rad14 strain, stronger effect = higher value
Procedure, shortened: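 Relative to vehicle controls, growth inhibition of compound-treated cln2 rad14 yeast was recorded.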

[11] = NCI Yeast Anticancer Drug Screen. Data for the bub3 strain (AID 167); conditions: S. cerevisiae bub3 mutant strain, stronger effect = higher value
Procedure, shortened: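 Whole-cell yeast assay. The mutant strain was incubated with compounds, and growth inhibition was determined by comparison with vehicle-treated cells.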

[12] = NCI Yeast Anticancer Drug Screen. Data for the wt2 strain (AID 169);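 note: 0% = growth of vehicle-treated yeast cultures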; conditions: S. cerevisiae wt2 strain growth inhibition, stronger effect = higher value
Procedure, shortened: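 Values express reduction in yeast growth under compound treatment, referenced to vehicle-treated cells.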

[13] = NCI Yeast Anticancer Drug Screen. Data for the mlh1 strain (AID 171);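 note: 0% = growth of vehicle-treated control cultures of the same strain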; conditions: S. cerevisiae mlh1 strain growth inhibition, stronger effect = higher value
Procedure, shortened: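 Steps: expose the defined-mutant yeast strain to compound; expose a parallel culture to vehicle; measure growth; express compound effect as inhibition relative to the vehicle culture.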

[14] = NCI Yeast Anticancer Drug Screen. Data for the sgs1 strain (AID 173);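 note: 0% = growth of vehicle-only control cultures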; conditions: S. cerevisiae sgs1 mutant, stronger effect = higher value
Procedure, shortened: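 Treat defined-mutant yeast with compound; measure growth; calculate inhibition relative to vehicle-treated cells.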

[15] = NCI Yeast Anticancer Drug Screen. Data for the mlh1 rad18 strain (AID 175); conditions: S. cerevisiae mlh1 rad18 strain growth inhibition, stronger effect = higher value
Procedure, shortened: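 Test agents were incubated with a yeast strain of defined genotype (DNA damage repair defect). Inhibition of growth was derived by comparison with vehicle-exposed cultures.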

[16] = NCI Yeast Anticancer Drug Screen. Data for the rad18 strain (AID 177); conditions: S. cerevisiae rad18 mutant growth inhibition, stronger effect = higher value
Procedure, shortened: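 A genetically defined yeast mutant impaired in DNA damage repair was treated with test compounds, then its growth was measured against cultures receiving vehicle alone.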

[17] = at 5.0 µM (retest, dose inferred, filed as 0.5)
[18] = at 50.0 µM (retest, dose inferred, filed as 5.0)

Measured: growth inhibition

CN(C)c1ccc(N=Nc2ccncc2)cc1
active: [1]; at 100.0 µM 71% | [3]; at 33.0 µM 87% | [3]; at 100.0 µM 82% | [5]; at 50.0 µM 82.3% | [5]; at 100.0 µM 77% | [8]; at 50.0 µM 70.6% | [11]; at 33.0 µM 78% | [11]; [18] 73% | [11]; at 50.0 µM 86.5% | [11]; at 100.0 µM 86%
inactive: [1]; at 1.2 µM 1% | [1]; at 3.7 µM 1% | [1]; at 11.0 µM 15% | [1]; at 33.0 µM 33% | [2]; at 1.2 µM -7% | [2]; at 3.7 µM -3% | [2]; at 11.0 µM -1% | [2]; at 33.0 µM -1% | [2]; at 100.0 µM 40% | [3]; at 1.2 µM 3% | [3]; at 3.7 µM 12% | [3]; at 11.0 µM 64% | [4]; at 1.2 µM -2% | [4]; at 3.7 µM 12% | [4]; at 11.0 µM 31% | [4]; at 33.0 µM 35% | [4]; at 100.0 µM 49% | [5]; at 1.2 µM 8% | [5]; at 3.7 µM 11% | [5]; [17] -86% | [5]; at 11.0 µM 31% | [5]; at 33.0 µM 55% | [5]; [18] 27% | [6]; at 1.2 µM -2% | [6]; at 3.7 µM 7% | [6]; [17] -41% | [6]; at 11.0 µM 19% | [6]; at 33.0 µM 18% | [6]; [18] -3% | [6]; at 50.0 µM 53.1% | [6]; at 100.0 µM 67% | [7]; at 1.2 µM 9% | [7]; at 3.7 µM 31% | [7]; at 11.0 µM 51% | [7]; at 33.0 µM 47% | [7]; at 100.0 µM 52% | [8]; [17] -19% | [8]; [18] 32% | [9]; at 1.2 µM 13% | [9]; at 3.7 µM 22% | [9]; at 11.0 µM 37% | [9]; at 33.0 µM 38% | [9]; at 100.0 µM 36% | [10]; [17] -36% | [10]; [18] 2% | [10]; at 50.0 µM 37.1% | [11]; at 1.2 µM 4% | [11]; at 3.7 µM 22% | [11]; [17] -13% | [11]; at 11.0 µM 60% | [12]; at 1.2 µM 3% | [12]; at 3.7 µM 7% | [12]; at 11.0 µM 22% | [12]; at 33.0 µM 23% | [12]; at 100.0 µM 20% | [13]; at 1.2 µM 7% | [13]; at 3.7 µM 11% | [13]; at 11.0 µM 29% | [13]; at 33.0 µM 42% | [13]; at 100.0 µM 47% | [14]; at 1.2 µM 15% | [14]; at 3.7 µM 41% | [14]; at 11.0 µM 63% | [14]; at 33.0 µM 67% | [14]; at 100.0 µM 68% | [15]; [17] -82% | [15]; [18] 4% | [15]; at 50.0 µM 67.7% | [16]; at 1.2 µM 6% | [16]; at 3.7 µM 24% | [16]; at 11.0 µM 35% | [16]; at 33.0 µM 19% | [16]; at 100.0 µM 31%

Oc1cccc2cc(Cl)cnc12
inactive: [1]; at 1.2 µM -5% | [1]; at 3.7 µM 5% | [1]; at 11.0 µM 49% | [2]; at 1.2 µM -28% | [2]; at 3.7 µM -39% | [2]; at 11.0 µM 20% | [3]; at 1.2 µM -11% | [3]; at 3.7 µM -2% | [4]; at 1.2 µM -18% | [4]; at 3.7 µM -22% | [4]; at 11.0 µM 3% | [5]; at 1.2 µM -29% | [5]; at 3.7 µM -13% | [5]; [17] 37% | [5]; at 11.0 µM 37% | [5]; [18] 65% | [6]; at 1.2 µM -56% | [6]; at 3.7 µM -56% | [6]; [17] 38% | [6]; at 11.0 µM 6% | [6]; [18] 69% | [7]; at 1.2 µM -27% | [7]; at 3.7 µM -13% | [7]; at 11.0 µM 28% | [8]; [17] -13% | [9]; at 1.2 µM 5% | [9]; at 3.7 µM 8% | [9]; at 11.0 µM 45% | [10]; [17] 49% | [11]; at 1.2 µM -21% | [11]; at 3.7 µM -8% | [11]; [17] 55% | [11]; at 11.0 µM 20% | [12]; at 1.2 µM -31% | [12]; at 3.7 µM -26% | [12]; at 11.0 µM 1% | [13]; at 1.2 µM -22% | [13]; at 3.7 µM -42% | [13]; at 11.0 µM 3% | [14]; at 1.2 µM -47% | [14]; at 3.7 µM -43% | [14]; at 11.0 µM 46% | [15]; [17] 44% | [15]; [18] 50% | [16]; at 1.2 µM -11% | [16]; at 3.7 µM -4% | [16]; at 11.0 µM 60%
active: [1]; at 33.0 µM 96% | [1]; at 100.0 µM 97% | [2]; at 33.0 µM 96% | [2]; at 100.0 µM 98% | [3]; at 11.0 µM 94% | [3]; at 33.0 µM 98% | [3]; at 100.0 µM 97% | [4]; at 33.0 µM 97% | [4]; at 100.0 µM 98% | [5]; at 33.0 µM 96% | [5]; at 50.0 µM 90.7% | [5]; at 100.0 µM 97% | [6]; at 33.0 µM 97% | [6]; at 50.0 µM 92.8% | [6]; at 100.0 µM 98% | [7]; at 33.0 µM 97% | [7]; at 100.0 µM 98% | [8]; [18] 99% | [8]; at 50.0 µM 91.7% | [9]; at 33.0 µM 95% | [9]; at 100.0 µM 94% | [10]; [18] 98% | [10]; at 50.0 µM 88.7% | [11]; at 33.0 µM 96% | [11]; [18] 99% | [11]; at 50.0 µM 91.8% | [11]; at 100.0 µM 97% | [12]; at 33.0 µM 96% | [12]; at 100.0 µM 98% | [13]; at 33.0 µM 96% | [13]; at 100.0 µM 97% | [14]; at 33.0 µM 97% | [14]; at 100.0 µM 98% | [15]; at 50.0 µM 91.2% | [16]; at 33.0 µM 96% | [16]; at 100.0 µM 97%
